Molecules are shown by their SMILES. Values without a mark were called inactive.

This assay concerns gramicidin D channels in DC22:1PC lipid vesicles (bilayer-modifying potency). The experiment in a line: initial Tl+ fluorescence quench rate relative to no-drug control (NormRate, gramicidin monomer-dimer shift) (ratio (fold of control)); higher = stronger bilayer-modifying effect (equilibrium shifted toward conducting dimers), active = 1.5 or more. Conditions: 10 µM; lipid concentration 50 µM; temperature: 25 °C. Here is the method:
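Stopped-flow fluorescence quench assay: ANTS-loaded DC22:1PC large unilamellar vesicles doped with gramicidin D (1:2000), 50 µM lipid, equilibrated 10 min with 10 µM drug (0.1% DMSO), mixed with Tl+ quench buffer at 25°C. Initial quench rate (Tl+ influx) was fitted with a modified stretched exponential and normalised to the no-drug control rate (NormRate); duplicates from two independent LUV preparations (triplicates for 7 drugs).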
For the compound `COC[C@H](C)NC(=O)CSc1ncnc2sc(-c3ccccc3)cc12`, the “initial Tl+ fluorescence quench rate” value is 1.33.
`Clc1ccc(-n2cc(COc3ccnc4ccccc34)nn2)cc1`: the “initial Tl+ fluorescence quench rate” value was 1.13.
For `CC(=O)Nc1ccc(NC(=O)c2cc(-c3cc(Cl)ccc3O)[nH]n2)cc1`, the “initial Tl+ fluorescence quench rate” value is 1.06.
Turning to `Nc1nccc2ccc(Oc3ccncc3)cc12`, the “initial Tl+ fluorescence quench rate” value was 1.1.
With `CC(C)NCC(=O)Nc1cccc(C(=O)Nc2cccc(C(F)(F)F)c2)c1`, the “initial Tl+ fluorescence quench rate” value is 1.37.
The value for `CCOc1ccc(OCC(=O)Nc2cc(C)cc(C)c2)cc1` was 1.45; that for `O=C(CN1CCOCC1)Nc1ccc2ncnc(Nc3ccc(OCc4cccc(F)c4)c(Cl)c3)c2c1` was 6.71 (active).
Under `Cc1cc2nc(NC(=O)C(C)(C)C)nc(Cl)c2n1Cc1ccc(Cl)cc1` stands 1.77 (active).
Regarding `COc1cc(C2=NCCN2)ccc1-c1cn(-c2cccc(C3=NCCN3)c2)nn1`, the “initial Tl+ fluorescence quench rate” value was 1.01.
The value for `CC(C)(C)CN1C(=O)C(c2ccccc2)(c2ccccc2)N=C1N` was 2.96 (active).
Turning to `Nc1ncnc2c1ncn2C[C@@H](O)[C@@H](O)C(=O)O`, the “initial Tl+ fluorescence quench rate” value was 1.05.
For `COc1ccc(-c2cnc3cnc(-c4cccc(OC(C)C)c4)cn23)cc1`, the “initial Tl+ fluorescence quench rate” value was 2.01 (active).
Take `CC(C)(C(=O)Nc1ccc(F)cc1)n1cc(-c2ccccc2F)cn1`: the “initial Tl+ fluorescence quench rate” value is 1.42.
For the compound `COc1cc(N[C@H](C)CCCN)c2ncccc2c1`, the “initial Tl+ fluorescence quench rate” value is 1.02.
Regarding `COc1ccc(C2=NN(C3CCCCCC3)C(=O)C2(C)C)cc1OCc1ccccn1`, the “initial Tl+ fluorescence quench rate” value was 1.8 (active).
Turning to `c1ccc(Oc2ccc(-c3cncc(-c4ccc5[nH]ccc5c4)n3)cc2)cc1`, the “initial Tl+ fluorescence quench rate” value is 1.69 (active).

The record behind these values is the supplement of paper PMC9948646.
